Data published in PubChem BioAssay (NCATS).
Several values for one entry are separate records, joined by “and”; a condition that tells them apart may be missing. Equal entries are not always repeated. Results filed as inconclusive are left out. Entries that show only a call come without a potency. Unmarked numbers belong to inactive results. Activity calls are given as the source filed them. Calls come from the whole dose curve; as a rule, active = well fitted curve in the direction sought with a large enough effect; inconclusive = small, poorly fitted or top-dose-only effect, or another doubt; inactive = no such curve, though single readings can be large; an effect the other way counts as inactive or inconclusive.

How the values were obtained:
[1] = tested on: SC27B; test: qHTS profiling for inhibitors of Plasmodium falciparum proliferation (AID 504749); note: nearly all actives have a fitted effect of over 60% in size; conditions: P. falciparum in erythrocytes, SYBR Green DNA, 72 h; series mostly up to 28.7 µM
Procedure, shortened: (§1)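 Parasite proliferation within erythrocytes, 72 h exposure. Endpoint: SYBR Green I fluorescence after overnight lysis at room temperature. Controls: 0.29 uM artemisinin, DMSO.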

[2] = tested on: TAB109; test: as above; conditions: P. falciparum in erythrocytes, SYBR Green DNA, 72 h; series mostly up to 28.7 µM
Procedure, shortened: as §1

[3] = tested on: TAB113; test: as above; conditions: P. falciparum in erythrocytes, SYBR Green DNA, 72 h; series mostly up to 28.7 µM
Procedure, shortened: as §1

[4] = tested on: TAB165; test: as above; conditions: P. falciparum in erythrocytes, SYBR Green DNA, 72 h; series mostly up to 28.7 µM
Procedure, shortened: as §1

[5] = tested on: C33A; test: Primary qHTS to identify gynecologic anti-cancer compounds using libraries of approved drugs and bioactive compounds (AID 1345084); conditions: Gynecologic cancer cell panel viability, ATPlite luminescence, 48 h; series mostly up to 57.5 µM; note: nearly all actives have a fitted effect of over 55% in size
Procedure, shortened: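 Cells, 1,000 per well, plated 16 h, then exposed 48 h at 37 C to compounds. Viability by ATPlite luminescence after 15 min at room temperature.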

[6] = tested on: W2; test: qHTS profiling for inhibitors of Plasmodium falciparum proliferation (AID 504749); note: nearly all actives have a fitted effect of over 60% in size; conditions: P. falciparum in erythrocytes, SYBR Green DNA, 72 h; series mostly up to 28.7 µM
Procedure, shortened: as §1

[7] = tested on: HACAT; test: qHTS assay to identify novel small-molecules to repurpose for Merkel cell carcinoma treatment (AID 1296009); conditions: MCC and control cell lines, CellTiter-Glo viability, 72 h; note: nearly all actives have a fitted effect of over 60% in size
Procedure, shortened: (§2)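 qHTS format: cells treated with library compounds in DMSO across 8 (NPC) or 11 (MIPE) concentrations. Readout after 72 hr at 37 degree celsius was CellTiter-Glo luminescence.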

[8] = tested on: HEK293T; test: as above; conditions: MCC and control cell lines, CellTiter-Glo viability, 72 h; at 44.8 µM (top of the series) unless noted
Procedure, shortened: as §2

[9] = tested on: MCC-13; test: as above; conditions: MCC and control cell lines, CellTiter-Glo viability, 72 h; series mostly up to 46 µM
Procedure, shortened: as §2

[10] = tested on: MCC-26; test: as above; conditions: MCC and control cell lines, CellTiter-Glo viability, 72 h; series mostly up to 46 µM
Procedure, shortened: as §2

[11] = tested on: MKL-1; test: as above; conditions: MCC and control cell lines, CellTiter-Glo viability, 72 h; series mostly up to 46 µM
Procedure, shortened: as §2

[12] = tested on: MKL-2; test: as above; conditions: MCC and control cell lines, CellTiter-Glo viability, 72 h; series mostly up to 46 µM
Procedure, shortened: as §2

[13] = tested on: NIH3T3; test: as above; conditions: MCC and control cell lines, CellTiter-Glo viability, 72 h; at 44.8 µM (top of the series) unless noted
Procedure, shortened: as §2

[14] = tested on: UISO; test: as above; conditions: MCC and control cell lines, CellTiter-Glo viability, 72 h; series mostly up to 46 µM
Procedure, shortened: as §2

[15] = tested on: WaGa; test: as above; conditions: MCC and control cell lines, CellTiter-Glo viability, 72 h; series mostly up to 46 µM
Procedure, shortened: as §2

[16] = tested on: CRL-7250; test: Cytotoxic Profiling of Annotated Libraries Using Quantitative High-Throughput Screening (AID 1296008); conditions: Five cell lines viability, CellTiter-Glo ATP luminescence, 48-72 h; max response: stronger effect = lower value; note: nearly all actives have a fitted effect of over 60% in size
Procedure, shortened: (§3)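 Compounds were pin-transferred onto cells and incubated 48 or 72 hr at 37 degree Celsius, 95% humidity. CellTiter-Glo was added, plates sat 10 min at room temperature, then ATP-coupled luminescence was imaged as the viability read-out.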

[17] = tested on: HaCat; test: as above; conditions: Five cell lines viability, CellTiter-Glo ATP luminescence, 48-72 h; max response: stronger effect = lower value
Procedure, shortened: as §3

[18] = tested on: KB-3-1; test: as above; conditions: Five cell lines viability, CellTiter-Glo ATP luminescence, 48-72 h; max response: stronger effect = lower value
Procedure, shortened: as §3

[19] = tested on: NIH3T3; test: as above; conditions: Five cell lines viability, CellTiter-Glo ATP luminescence, 48-72 h; max response: stronger effect = lower value
Procedure, shortened: as §3

[20] = tested on: HEK293; test: as above; conditions: Five cell lines viability, CellTiter-Glo ATP luminescence, 48-72 h; max response: stronger effect = lower value
Procedure, shortened: as §3

[21] = at 44.8 µM (top of the series) unless noted
Potency is the fitted concentration of half-maximal effect.

Structure (SMILES): C=C(c1ccc(C(=O)O)cc1)c1cc2c(cc1C)C(C)(C)CCC2(C)C
- Potency [1]: inactive
- Potency [2]: inactive
- Potency [3]: inactive
- Potency [4]: inactive
- Potency [5]: inactive

Structure (SMILES): NNc1nncc2ccccc12
- Potency [6]: 3.22 µM (active)
- outcome ([7]; at 17.4 µM (top of the series)): inactive
- outcome ([7]; at 44.8 µM (top of the series)): inactive
- outcome [8]: inactive [at 17.4 µM]
- Potency [9]: inactive
- Potency [10]: inactive
- Potency [11]: inactive
- Potency [12]: inactive
- outcome [13]: inactive [at 17.4 µM]
- Potency [14]: inactive
- Potency [15]: inactive
- Potency [5]: inactive

Structure (SMILES): O=C(O)c1cccc(-c2noc(-c3ccccc3F)n2)c1
- Potency [1]: inactive
- Potency [2]: inactive
- Potency [3]: inactive
- Potency [4]: inactive
- Potency [6]: inactive
- outcome [16]: inactive
- max response [17]: -27.5% and -24.9%
- outcome [17]: inactive
- max response [18]: -19.9% and 8.42%
- max response [19]: -7.81%
- outcome [7, 21]: inactive
- Potency [9]: inactive
- Potency [10]: inactive
- Potency [11]: inactive
- Potency [12]: inactive
- Potency [14]: inactive
- Potency [15]: inactive
- Potency [5]: 11.2 µM (active) and 12.6 µM (active)

Structure (SMILES): CN(C)CCc1c[nH]c2ccc(Cn3cncn3)cc12
- Potency [1]: inactive
- Potency [3]: inactive
- Potency [4]: inactive
- Potency [16]: 1.32 µM (active)
- Potency [20]: 0.743 µM (active)
- max response [18]: 8.57%
- outcome [18]: inactive
- Potency [9]: inactive
- Potency [10]: inactive
- Potency [11]: inactive
- Potency [12]: inactive
- Potency [14]: inactive
- Potency [15]: inactive

Structure (SMILES): CCc1nc(N)nc(N)c1-c1ccc(Cl)cc1
- Potency [1]: inactive
- Potency [2]: inactive
- Potency [3]: inactive
- Potency [4]: 0.178 µM (active)
- max response [16]: -18.3%
- Potency [20]: 6.68 µM (active) and 18.7 µM (active)
- max response [17]: 3.72%
- Potency [19]: 8.41 µM (active) and 9.35 µM (active)
- Potency [11]: inactive
- Potency [12]: inactive
- Potency [15]: 11.9 µM (active)
- Potency [5]: 5.01 µM (active)

Structure (SMILES): Cc1cccc(C)c1OCC(=O)N[C@@H](Cc1ccccc1)[C@@H](O)C[C@H](Cc1ccccc1)NC(=O)[C@H](C(C)C)N1CCCNC1=O
- Potency [1]: 1.12 µM (active)
- Potency [2]: 2.82 µM (active)
- Potency [3]: 1.78 µM (active)
- Potency [4]: 1 µM (active)
- Potency [6]: 1.69 µM (active)
- Potency [5]: inactive

Structure (SMILES): CC(C)c1nc(CN(C)C(=O)N[C@H](C(=O)N[C@@H](Cc2ccccc2)C[C@H](O)[C@H](Cc2ccccc2)NC(=O)OCc2cncs2)C(C)C)cs1
- max response [16]: -16.9% and 0.649% and -2.4%
- max response [17]: -41.4% and 3.85%
- outcome [17]: inactive
- max response [18]: -5.85% and -8.86% and 1.74%
- max response [19]: -19.1% and 3.76%
- outcome [19]: inactive
- outcome [7, 21]: inactive
- Potency [9]: inactive
- Potency [10]: inactive
- Potency [11]: inactive
- Potency [12]: inactive
- outcome [13]: inactive
- Potency [14]: inactive
- Potency [15]: inactive
- Potency [5]: inactive

Structure (SMILES): O=Nc1c(-c2c(O)[nH]c3cc(Br)ccc23)[nH]c2ccccc12
- Potency [20]: 14.8 µM (active)
- Potency [17]: 11.8 µM (active)
- Potency [18]: 13.2 µM (active)
- Potency [9]: 18.7 µM (active)
- Potency [10]: 16.6 µM (active)
- Potency [12]: 16.6 µM (active)
- Potency [14]: 0.059 µM (active)

Structure (SMILES): Cc1cc(O)c2c(c1)C(=O)c1cc(O)cc(O)c1C2=O
- outcome [16]: inactive
- max response [17]: -5.49%
- max response [19]: 0.664%
- Potency [9]: inactive
- Potency [11]: inactive
- Potency [12]: inactive
- Potency [14]: inactive
- Potency [15]: inactive

Structure (SMILES): Cc1cccc(C#Cc2ccccc2)n1
- max response [17]: -25.8%
- max response [19]: -0.211%
- Potency [9]: inactive
- Potency [11]: inactive
- Potency [12]: inactive
- Potency [14]: inactive
- Potency [15]: inactive

Structure (SMILES): COCCCN1CCC(NC(=O)c2cc(Cl)c(N)c3c2OCC3)CC1
- Potency [5]: inactive

Structure (SMILES): Nc1cc(C(Cl)=C(Cl)Cl)c(S(N)(=O)=O)cc1S(N)(=O)=O
- Potency [1]: inactive
- Potency [2]: inactive
- Potency [3]: inactive
- Potency [4]: inactive
- Potency [6]: inactive
- max response [16]: -8.91%
- outcome [20]: inactive
- max response [17]: 2.98% and -14%
- max response [19]: 4.72% and -5.94%
- outcome [8]: inactive
- Potency [9]: inactive
- Potency [10]: inactive
- Potency [11]: inactive
- Potency [12]: inactive
- Potency [14]: inactive
- Potency [15]: inactive
- Potency [5]: inactive

Structure (SMILES): O=C1CCc2ccc(OCCCCN3CCN(c4cccc(Cl)c4Cl)CC3)cc2N1
- Potency [6]: 9.53 µM (active)
- Potency [20]: 16.8 µM (active)
- outcome [17]: inactive
- max response [18]: -20.7%
- max response [19]: -18.1%
- outcome [7, 21]: inactive
- Potency [9]: inactive
- Potency [11]: inactive
- Potency [14]: inactive
- Potency [15]: inactive
- Potency [5]: inactive

Structure (SMILES): Nc1nc(N)c(N=O)c(OCC2CCCCC2)n1
- Potency [16]: 14.8 µM (active)
- max response [17]: -17.6%
- Potency [19]: 16.6 µM (active)
- Potency [10]: inactive
